Assay outcomes (PubChem)
An excerpt weighted towards active compounds, which were near 3.6% of everything screened.
BJeLR viability: kills HRASV12-expressing BJeLR cells; BJeLR (HRASV12) viability, CellTiter-Glo ATP luminescence, 48 h; inhibition, % (test concentration not listed); 300,000 compounds, 0.17% hits; in the data active means inhibition above about 50%; inconclusive means no clear call, values can overlap the other calls
BoNT-F LC inh: BoNT F light chain protease inhibition; inhibition, % at 10 µM; Multiplex microsphere protease cleavage assay, flow cytometry; AID 588497; 360,000 compounds, 0.22% hits; in the data active means inhibition above about 35%, passing the limit was not always enough; inconclusive means no clear call, values can overlap the other calls; further: plate controls were buffer without enzyme for full effect and enzyme alone for no effect
Bead autofluor: counter-screen for toxin protease inhibitors: compound fluorescence; compound autofluorescence counterscreen, microsphere flow cytometry; active compounds read high; fluorescence intensity (concentration not given with the values); 360,000 compounds, 3.1% hits; AID 624483; in the data active means fluorescence intensity above about 16000; inconclusive means no clear call, values can overlap the other calls
BoNT A protease: blocks Botulinum neurotoxin A light chain protease; multiplex microsphere protease substrate cleavage, flow cytometry; inhibition, % at 10 µM; 360,000 compounds, 0.17% hits; AID 588499; further: plate controls were buffer without enzyme for full effect and enzyme alone for no effect
SARS 3CLpro inh: SARS-CoV 3CLpro protease inhibition. 290,000 compounds, 0.14% hits. inhibition, % at 6 µM. recombinant SARS-CoV 3CLpro, quenched FRET peptide cleavage; in the data active means inhibition above about 12%
Anthrax LF prot: blocks Bacillus anthracis lethal factor protease | multiplex microsphere protease cleavage assay, LF | inhibition, % at 10 µM | 360,000 compounds, 0.12% hits; further: plate controls were buffer without enzyme for full effect and enzyme alone for no effect
* = called active by the depositor; ? = inconclusive; . = no result given. Unless noted, no stated cut-off is given here; in the data, active means inhibition above about 30%; inconclusive means no clear call, values can overlap the other calls; inactive means below that.

SMILES	BJeLR viability	BoNT-F LC inh	Bead autofluor	BoNT A protease	SARS 3CLpro inh	Anthrax LF prot
O=C(CCn1c(=O)c2sccc2n(CC(=O)OCc2ccccc2)c1=O)NCc1ccco1	4	-3	11636	0	1	-2
O=C(CCC1CCCC1)Nc1ccccc1-c1ccccc1	9	6	1974	1	1	2
COc1ccc(Cl)cc1/C=C(\C#N)C(N)=O	-11	1	4434	-1	1	-2
COc1ccc(-c2nnc3ccc(SCC(=O)NCC4CCCO4)nn23)cc1 (configuration not stated)	-14	-11	25334*	-6	-2	-2
CCCc1nc(SCC(N)=O)[nH]c(=O)c1CC	-7	0	22995*	2	-3	-5
CCCn1c(N)c(Sc2ccc([N+](=O)[O-])cc2)c(=O)n(CCC)c1=O	2	-7	2509	-1	2	-1
CCOc1cc(/C=C(\C#N)c2[nH]nc(N)c2C#N)ccc1O	-2	-5	23984*	-2	6	0
CCN(C(=O)COC(=O)Cn1c(=O)oc2ccccc21)c1c(N)n(Cc2ccccc2)c(=O)[nH]c1=O	.	7	?	6	.	?
Cc1ccc2[nH]c3c(c2c1)CN(C(=O)CN1CCN(c2cccc(C)c2C)CC1)CC3	-7	18	5361	2	4	1
COc1ccc(C(=O)Nn2cc3c(c2-c2ccccc2)c(=O)n(C)c(=O)n3C)cc1	-10	1	20615*	0	2	-1
O=C(COc1ccc(S(=O)(=O)N2CCCC2)cc1Cl)NCc1cccnc1	-7	-2	6389	-1	3	-3
COc1ccc(C(=O)Nc2ccc3nc(C)c(C)nc3c2)cc1	-2	6	3841	0	-6	11
CC1CC(NC(=O)CC#N)CC(C)(C)C1 (configuration not stated)	-8	?	4926	?	7	-23
COc1cc(CC(=O)Nc2nccs2)cc(OC)c1OC	-3	-4	22884*	?	-2	-3
Cn1c(=O)oc2ccc(C(=O)CSc3nnnn3-c3ccccc3)cc21	.	-1	19593*	?	-5	-8
CCOc1ccc(NC(=O)NCCN2C(C)CCCC2C)cc1 (configuration not stated)	2	-1	17584*	-1	1	0
Nc1ncnc2c1ccn2[C@@H]1O[C@H](CO)[C@@H](O)[C@H]1O	111*	1	3866	0	.	-8
COc1ccc(-c2nnc(SC)n2C)cc1	2	-16	12673	-2	-1	-5
COc1ccc(N2CCN(Cc3nc(-c4ccc(Cl)cc4Cl)no3)CC2)cc1	3	-7	20566*	-2	0	-6
Cc1nc2cc(-c3ccc(Cl)cc3)nn2c(C)c1CCC(=O)NCc1ccco1	-3	-18	5867	-1	-5	0
O=C(c1ccccc1)N1CCC(c2nc(-c3ccc(S(=O)(=O)NCC4CCCO4)cc3)no2)CC1 (configuration not stated)	3	1	?	-1	-3	-1
CC(=O)Nc1ccc(/C=C(\C#N)C(N)=O)cc1	-6	35*	3652	2	-2	?
Cc1cc(NC(=O)Cn2nnc3sc4c(c3c2=O)CCCC4)no1	0	-6	17027*	-4	5	-5
COc1cccc(OC)c1C(=O)Nc1nc(N)n(-c2ccccc2)n1	-1	-6	17413*	-4	-1	-4
O=C(CSc1ccccc1)Nc1ccc2c(c1)C(=O)NC2=O	-6	1	4166	1	0	0
SMILES	BJeLR viability	BoNT-F LC inh	Bead autofluor	BoNT A protease	SARS 3CLpro inh	Anthrax LF prot
CC(OC(=O)CNC(=O)c1ccc(Cl)c(Cl)c1)C(=O)N1CCOCC1 (configuration not stated)	-3	-3	5647	0	.	-4
C=CCn1cc(C(=O)NCc2ccco2)c(=O)c2cc(S(=O)(=O)N3CCCCCC3)ccc21	3	-3	16902*	-2	0	-8
O=C(COC(=O)[C@H](Cc1ccccc1)NC(=O)c1cccs1)NC1CCCCC1	11	-2	2648	0	2	-1
COc1cc(NC(=O)CSc2nc3c(c(=O)n(C)c(=O)n3C)n2C)cc(OC)c1	-9	1	5696	-1	2	-4
O=C(CN1C(=O)c2ccccc2C1=O)c1ccccc1	-5	-3	2760	-1	-1	-2
O=C(CSc1ncn(-c2ccccc2)n1)NCc1ccccc1	2	-4	23754*	?	1	0
COC(=O)c1nc(-c2ccc3c(n2)C(=O)C(N)=C(OC)C3=O)c(N)c(-c2ccc(OC)c(OC)c2O)c1C	64*	-16	3779	-1	-2	9
Cn1c(SCC(=O)c2ccccc2)nnc1-c1ccncc1	-5	-1	4660	-2	0	-2
COC(=O)c1cccc(COC(=O)CNC(=O)c2ccco2)c1	1	0	20436*	-3	-3	-1
COc1cccc(CNC(=O)CN2CCC(c3nc4ccc(C)cc4[nH]3)CC2)c1	8	0	3257	0	3	0
O=C(CCCOc1ccc(Cl)cc1Cl)N1CCN(c2ccccn2)CC1	0	-3	16837*	-3	2	-5
FC(F)(F)c1cc(-c2cccs2)nc2ncnn12	2	2	5408	0	0	-10
COc1ccc(C(=O)NCc2ccncc2)cc1OC	-2	1	2638	1	2	0
COCc1nnc(NS(=O)(=O)c2c(C)cc(C)cc2C)s1	-3	0	23383*	0	-2	0
CCN(CC)S(=O)(=O)c1cccc(NC(=O)c2cccc(S(=O)(=O)N3CCCC3)c2)c1	.	-1	3681	0	.	8
C[C@H](CO)N1C[C@H](C)[C@@H](CN(C)S(=O)(=O)c2ccccc2)Oc2ccc(NS(=O)(=O)c3cn(C)cn3)cc2C1=O	.	2	3780	0	.	-6
Cc1ccc2cc(C(c3nnnn3C3CCCC3)N(Cc3ccco3)Cc3cccs3)c(=O)[nH]c2c1 (configuration not stated)	-3	-5	24754*	-2	2	-3
CCC1=C/C(=C/N(C)c2ccccc2)C(=O)S1	-14	-17	3383	0	-2	7
CCCCNC(=O)CN1CCC2(O)CCCCC2C1c1ccccc1OC (configuration not stated)	-7	-6	3334	0	-6	2
O=C(N1CCOCC1)N1CCN(c2nc(-c3ccccc3)cs2)CC1	-1	0	22285*	1	1	2
O=C(NCCCN1CCCC1=O)c1ccc2c(c1)OCO2	.	1	20949*	?	-2	1
O=C(Cn1cnc2c(NC(=O)OCc3ccccc3)ncnc21)NCc1ccccn1	.	-6	3930	0	.	1
Cc1ccc(S(=O)(=O)c2cc3c(=O)n4ccccc4nc3n(Cc3ccco3)c2=N)cc1	0	5	20456*	?	-3	3
O=C(c1cccn2c(=O)c3cc(Cl)ccc3nc12)N1CCN(Cc2ccc3c(c2)OCO3)CC1	-17	11	16508*	11	-1	-8
O=C(Cn1nnc(-c2ccc(CN3CCOCC3)cc2)n1)N1CCCc2ccccc21	5	2	22876*	0	3	0
COc1cccc(-c2csc(N3CCN(C(=O)Nc4ccccc4OC)CC3)n2)c1	-2	-7	21006*	?	4	-5
CC(=O)NCCn1c(SCC(=O)NCC2CCCO2)nc2ccccc2c1=O (configuration not stated)	4	-4	22103*	-1	-6	-2
